# Data reported in paper PMC7862700, “An all-to-all approach to the identification of sequence-specific readers for epigenetic DNA modifications on cytosine”.
# Experiments:
# Assay in all cases: DAPPL (digital affinity profiling via proximity ligation, sequencing); 10 mM Tris-HCl pH 7.5, 50 mM NaCl, 1 mM DTT, 4% glycerol, room temperature, 30 min; GST-TFs on glutathione beads, 16-mer random dsDNA library, 0.1% formaldehyde crosslink after washing; high values mean tight binding
# [1] = biological target: T1, FLI1 (Homo sapiens, UniProt Q01543 1-452); conditions: protein: recombinant; tags: N-terminal GST; dsDNA, one strand shown
# T1 sequence: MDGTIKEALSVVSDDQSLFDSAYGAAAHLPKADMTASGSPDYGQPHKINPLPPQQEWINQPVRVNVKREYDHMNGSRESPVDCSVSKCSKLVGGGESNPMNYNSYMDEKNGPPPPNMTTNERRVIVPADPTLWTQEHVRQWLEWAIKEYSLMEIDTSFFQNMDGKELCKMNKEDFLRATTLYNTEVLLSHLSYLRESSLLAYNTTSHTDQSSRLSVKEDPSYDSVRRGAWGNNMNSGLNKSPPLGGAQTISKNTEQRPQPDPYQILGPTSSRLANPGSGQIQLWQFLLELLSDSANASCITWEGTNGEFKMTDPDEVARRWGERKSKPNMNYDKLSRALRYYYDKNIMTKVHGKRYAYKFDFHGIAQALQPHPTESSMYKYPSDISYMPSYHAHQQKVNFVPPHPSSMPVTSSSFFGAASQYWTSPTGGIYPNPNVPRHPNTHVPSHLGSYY
# How it was run: (§1)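 Sequencing on an Illumina NextSeq500 followed washing, crosslinking with 0.1% formaldehyde, proximity ligation (BsaI/T4 ligase, 1 h, 37 °C) and PCR amplification of pools that had been incubated for 30 min at room temperature with 200 nmole of a random double-stranded 16-mer DNA library in Tris/NaCl/DTT/glycerol buffer. Each pool held DNA-barcoded human transcription factors, expressed in yeast as GST fusions and captured on glutathione beads, plus a tag-only sample. Binding signal is a hexamer's read frequency for a factor divided by its frequency in the tag-only sample.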
# [2] = biological target: T2, ELK1 (Homo sapiens, UniProt P19419 1-428); conditions: protein: recombinant; tags: N-terminal GST; dsDNA, one strand shown
# T2 sequence: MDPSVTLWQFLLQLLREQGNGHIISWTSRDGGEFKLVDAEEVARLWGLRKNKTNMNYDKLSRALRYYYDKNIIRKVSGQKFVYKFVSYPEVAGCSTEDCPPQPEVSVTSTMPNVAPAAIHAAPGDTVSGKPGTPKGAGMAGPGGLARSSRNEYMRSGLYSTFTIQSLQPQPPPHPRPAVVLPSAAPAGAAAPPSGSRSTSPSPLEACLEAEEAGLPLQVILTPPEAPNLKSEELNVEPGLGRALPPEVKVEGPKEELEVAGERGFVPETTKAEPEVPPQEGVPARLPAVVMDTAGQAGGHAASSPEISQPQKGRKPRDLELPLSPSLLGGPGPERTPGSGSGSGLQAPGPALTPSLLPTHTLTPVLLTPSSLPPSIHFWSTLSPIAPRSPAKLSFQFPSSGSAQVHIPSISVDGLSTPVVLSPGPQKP
# How it was run: as §1
# [3] = biological target: T3, GABPA (Homo sapiens, UniProt Q06546 1-454); conditions: protein: recombinant; tags: N-terminal GST; dsDNA, one strand shown
# T3 sequence: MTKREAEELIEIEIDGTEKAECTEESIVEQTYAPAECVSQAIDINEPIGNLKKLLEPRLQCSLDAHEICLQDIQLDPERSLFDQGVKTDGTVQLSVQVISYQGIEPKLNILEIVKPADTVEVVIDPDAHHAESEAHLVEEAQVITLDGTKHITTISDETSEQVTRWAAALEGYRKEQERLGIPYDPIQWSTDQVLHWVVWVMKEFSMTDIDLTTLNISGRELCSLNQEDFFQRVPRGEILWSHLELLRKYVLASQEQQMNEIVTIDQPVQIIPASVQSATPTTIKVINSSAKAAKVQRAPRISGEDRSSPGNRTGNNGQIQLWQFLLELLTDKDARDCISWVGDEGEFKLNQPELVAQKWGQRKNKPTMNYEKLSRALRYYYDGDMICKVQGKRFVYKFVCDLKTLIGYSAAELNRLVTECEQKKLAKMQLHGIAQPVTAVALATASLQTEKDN
# How it was run: as §1
# [4] = biological target: T4, ERG (Homo sapiens, UniProt P11308 1-479); conditions: protein: recombinant; tags: N-terminal GST; dsDNA, one strand shown
# T4 sequence: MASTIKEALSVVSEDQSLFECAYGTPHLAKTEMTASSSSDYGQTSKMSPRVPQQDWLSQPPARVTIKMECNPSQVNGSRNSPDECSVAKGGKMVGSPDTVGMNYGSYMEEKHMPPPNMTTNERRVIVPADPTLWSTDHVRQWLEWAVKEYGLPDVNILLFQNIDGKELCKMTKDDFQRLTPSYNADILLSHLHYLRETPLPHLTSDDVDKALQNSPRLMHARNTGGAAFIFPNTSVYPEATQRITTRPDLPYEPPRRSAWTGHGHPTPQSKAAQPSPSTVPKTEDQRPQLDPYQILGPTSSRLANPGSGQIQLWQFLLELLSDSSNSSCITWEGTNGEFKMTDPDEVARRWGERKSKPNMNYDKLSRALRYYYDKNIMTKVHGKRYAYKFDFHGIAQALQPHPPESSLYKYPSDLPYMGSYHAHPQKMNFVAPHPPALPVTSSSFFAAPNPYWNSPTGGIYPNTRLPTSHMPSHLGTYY
# How it was run: as §1
# [5] = biological target: ELF1 (Homo sapiens, UniProt P32519 1-619); conditions: protein: recombinant; tags: N-terminal GST; dsDNA, one strand shown
# Sequence of ELF1 (P32519 whole entry): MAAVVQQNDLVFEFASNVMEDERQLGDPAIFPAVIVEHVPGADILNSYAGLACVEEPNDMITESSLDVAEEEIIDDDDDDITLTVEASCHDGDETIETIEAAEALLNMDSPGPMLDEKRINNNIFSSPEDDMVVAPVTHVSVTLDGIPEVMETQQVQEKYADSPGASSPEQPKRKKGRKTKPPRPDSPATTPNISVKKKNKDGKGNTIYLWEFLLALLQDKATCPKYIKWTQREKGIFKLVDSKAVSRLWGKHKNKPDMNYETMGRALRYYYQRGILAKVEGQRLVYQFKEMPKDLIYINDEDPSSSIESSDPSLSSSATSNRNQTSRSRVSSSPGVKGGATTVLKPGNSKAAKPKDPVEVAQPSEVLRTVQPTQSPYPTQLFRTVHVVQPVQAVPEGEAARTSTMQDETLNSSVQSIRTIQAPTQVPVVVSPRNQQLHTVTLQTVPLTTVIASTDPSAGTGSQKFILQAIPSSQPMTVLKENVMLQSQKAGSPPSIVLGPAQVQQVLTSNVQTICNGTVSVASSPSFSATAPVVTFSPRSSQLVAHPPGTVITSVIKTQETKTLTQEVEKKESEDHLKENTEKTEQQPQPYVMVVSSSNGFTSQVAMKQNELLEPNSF
# How it was run: as §1
# [6] = biological target: T5, EHF (Homo sapiens, UniProt Q9NZC4 1-300); conditions: protein: recombinant; tags: N-terminal GST; dsDNA, one strand shown
# T5 sequence: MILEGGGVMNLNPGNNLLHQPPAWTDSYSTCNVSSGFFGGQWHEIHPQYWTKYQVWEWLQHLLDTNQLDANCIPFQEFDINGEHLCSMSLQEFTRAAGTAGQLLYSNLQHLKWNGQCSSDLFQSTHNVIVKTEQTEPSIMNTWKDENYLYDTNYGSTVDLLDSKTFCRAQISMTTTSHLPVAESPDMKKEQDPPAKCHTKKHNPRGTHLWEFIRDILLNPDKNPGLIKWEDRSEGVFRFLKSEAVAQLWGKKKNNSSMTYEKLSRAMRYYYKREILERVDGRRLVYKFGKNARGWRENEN
# How it was run: as §1
# [7] = biological target: SPI1 (Homo sapiens, UniProt P17947 1-270); conditions: protein: recombinant; tags: N-terminal GST; dsDNA, one strand shown
# How it was run: as §1
# [8] = biological target: SPIB (Homo sapiens, UniProt Q01892 1-262); conditions: protein: recombinant; tags: N-terminal GST; dsDNA, one strand shown
# Sequence of SPIB (Q01892 whole entry): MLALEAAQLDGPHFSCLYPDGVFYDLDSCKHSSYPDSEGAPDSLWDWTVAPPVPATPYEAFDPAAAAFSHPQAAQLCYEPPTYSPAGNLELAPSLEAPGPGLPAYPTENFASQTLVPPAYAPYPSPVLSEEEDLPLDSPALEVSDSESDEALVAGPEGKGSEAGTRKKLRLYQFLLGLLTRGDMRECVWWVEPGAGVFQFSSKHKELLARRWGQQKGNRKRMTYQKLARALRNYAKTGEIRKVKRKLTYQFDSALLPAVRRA
# How it was run: as §1
# [9] = biological target: T6, ELK3 (Homo sapiens, UniProt P41970 1-407); conditions: protein: recombinant; tags: N-terminal GST; dsDNA, one strand shown
# T6 sequence: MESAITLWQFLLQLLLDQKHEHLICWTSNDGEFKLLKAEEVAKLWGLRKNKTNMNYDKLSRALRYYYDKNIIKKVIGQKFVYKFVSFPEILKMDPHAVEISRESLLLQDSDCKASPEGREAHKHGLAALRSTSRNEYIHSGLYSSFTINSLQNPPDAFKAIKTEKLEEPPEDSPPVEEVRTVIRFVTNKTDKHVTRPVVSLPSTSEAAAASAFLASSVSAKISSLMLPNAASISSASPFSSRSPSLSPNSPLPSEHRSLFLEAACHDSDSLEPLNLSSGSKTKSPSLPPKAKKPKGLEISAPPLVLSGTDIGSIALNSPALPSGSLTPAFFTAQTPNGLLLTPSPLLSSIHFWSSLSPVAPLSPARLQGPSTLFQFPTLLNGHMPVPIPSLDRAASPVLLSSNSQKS
# How it was run: as §1
# [10] = biological target: T7, FEV (Homo sapiens, UniProt Q99581 1-238); conditions: protein: recombinant; tags: N-terminal GST; dsDNA, one strand shown
# T7 sequence: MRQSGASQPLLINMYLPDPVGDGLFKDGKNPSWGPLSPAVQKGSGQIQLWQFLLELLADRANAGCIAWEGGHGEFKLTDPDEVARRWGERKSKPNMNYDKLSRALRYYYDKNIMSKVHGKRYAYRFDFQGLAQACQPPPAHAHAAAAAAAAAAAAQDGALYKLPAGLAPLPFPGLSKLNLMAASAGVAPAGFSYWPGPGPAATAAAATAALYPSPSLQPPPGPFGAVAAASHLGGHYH
# How it was run: as §1
# [11] = biological target: ETV5 (Homo sapiens, UniProt P41161 1-510); conditions: protein: recombinant; tags: N-terminal GST; dsDNA, one strand shown
# Sequence of ETV5 (P41161 whole entry): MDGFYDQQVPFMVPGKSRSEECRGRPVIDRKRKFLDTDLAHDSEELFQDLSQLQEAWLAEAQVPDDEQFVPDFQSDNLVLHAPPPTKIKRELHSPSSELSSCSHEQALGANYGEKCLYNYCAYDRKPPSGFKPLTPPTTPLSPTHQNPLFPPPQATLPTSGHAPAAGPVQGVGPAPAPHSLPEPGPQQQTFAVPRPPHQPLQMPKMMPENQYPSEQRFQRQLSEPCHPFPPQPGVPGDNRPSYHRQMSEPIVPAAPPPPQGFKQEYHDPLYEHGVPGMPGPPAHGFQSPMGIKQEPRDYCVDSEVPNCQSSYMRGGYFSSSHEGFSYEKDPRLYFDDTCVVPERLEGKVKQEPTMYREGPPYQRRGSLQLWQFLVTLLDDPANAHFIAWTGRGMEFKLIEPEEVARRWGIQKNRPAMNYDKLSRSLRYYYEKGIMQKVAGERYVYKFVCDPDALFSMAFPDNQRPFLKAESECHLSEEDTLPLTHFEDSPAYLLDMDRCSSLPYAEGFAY
# How it was run: as §1
# [12] = biological target: HSF1 (Homo sapiens, UniProt Q00613 1-529); conditions: protein: recombinant; tags: N-terminal GST; chain copies: 3; dsDNA, one strand shown
# Sequence of HSF1 (Q00613 whole entry): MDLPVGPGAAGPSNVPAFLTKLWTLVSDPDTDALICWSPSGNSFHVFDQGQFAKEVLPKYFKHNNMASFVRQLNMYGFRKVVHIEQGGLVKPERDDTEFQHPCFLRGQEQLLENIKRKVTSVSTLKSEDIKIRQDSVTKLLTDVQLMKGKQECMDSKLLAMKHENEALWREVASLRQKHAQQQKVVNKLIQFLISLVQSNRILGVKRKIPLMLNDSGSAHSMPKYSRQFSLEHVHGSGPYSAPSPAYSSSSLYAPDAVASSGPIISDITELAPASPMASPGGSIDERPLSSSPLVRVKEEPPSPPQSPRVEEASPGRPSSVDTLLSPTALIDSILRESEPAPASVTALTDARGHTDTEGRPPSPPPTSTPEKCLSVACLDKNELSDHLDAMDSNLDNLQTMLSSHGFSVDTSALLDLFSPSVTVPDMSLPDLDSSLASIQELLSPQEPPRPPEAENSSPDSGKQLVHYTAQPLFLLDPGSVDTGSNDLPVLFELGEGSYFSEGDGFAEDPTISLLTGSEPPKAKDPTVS
# How it was run: as §1
# [13] = biological target: T8, SPIC (Homo sapiens, UniProt Q8N5J4 1-248); conditions: protein: recombinant; tags: N-terminal GST; dsDNA, one strand shown
# T8 sequence: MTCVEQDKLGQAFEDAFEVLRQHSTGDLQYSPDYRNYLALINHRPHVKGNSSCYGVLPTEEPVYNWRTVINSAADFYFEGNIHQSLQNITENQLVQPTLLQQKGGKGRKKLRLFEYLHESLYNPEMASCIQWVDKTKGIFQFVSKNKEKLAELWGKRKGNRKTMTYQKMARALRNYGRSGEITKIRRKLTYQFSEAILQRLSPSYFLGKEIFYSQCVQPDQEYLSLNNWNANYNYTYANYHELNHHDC
# How it was run: as §1
# [14] = biological target: ELF4 (Homo sapiens, UniProt Q99607 1-663); conditions: protein: recombinant; tags: N-terminal GST; dsDNA, one strand shown
# Sequence of ELF4 (Q99607 whole entry): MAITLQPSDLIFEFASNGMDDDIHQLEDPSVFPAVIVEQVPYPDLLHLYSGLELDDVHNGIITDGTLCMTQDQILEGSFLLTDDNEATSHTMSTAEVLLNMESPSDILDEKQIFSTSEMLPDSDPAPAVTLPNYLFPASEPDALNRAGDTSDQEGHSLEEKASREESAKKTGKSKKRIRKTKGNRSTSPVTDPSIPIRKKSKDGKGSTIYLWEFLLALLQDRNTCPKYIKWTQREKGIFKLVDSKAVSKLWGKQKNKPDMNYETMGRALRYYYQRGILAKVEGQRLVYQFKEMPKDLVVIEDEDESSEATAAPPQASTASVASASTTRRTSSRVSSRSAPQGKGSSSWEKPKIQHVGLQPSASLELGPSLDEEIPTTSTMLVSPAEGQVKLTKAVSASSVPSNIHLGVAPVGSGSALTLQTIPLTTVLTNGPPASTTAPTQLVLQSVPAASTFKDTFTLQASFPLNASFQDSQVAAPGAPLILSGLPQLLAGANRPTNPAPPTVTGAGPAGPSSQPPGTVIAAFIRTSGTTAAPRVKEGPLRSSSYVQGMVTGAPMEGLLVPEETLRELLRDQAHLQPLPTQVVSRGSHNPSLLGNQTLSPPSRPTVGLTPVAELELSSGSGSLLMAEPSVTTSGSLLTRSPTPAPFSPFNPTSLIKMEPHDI
# How it was run: as §1
# [15] = biological target: T9, ELK4 (Homo sapiens, UniProt P28324-2 1-405); conditions: protein: recombinant; tags: N-terminal GST; dsDNA, one strand shown
# T9 sequence: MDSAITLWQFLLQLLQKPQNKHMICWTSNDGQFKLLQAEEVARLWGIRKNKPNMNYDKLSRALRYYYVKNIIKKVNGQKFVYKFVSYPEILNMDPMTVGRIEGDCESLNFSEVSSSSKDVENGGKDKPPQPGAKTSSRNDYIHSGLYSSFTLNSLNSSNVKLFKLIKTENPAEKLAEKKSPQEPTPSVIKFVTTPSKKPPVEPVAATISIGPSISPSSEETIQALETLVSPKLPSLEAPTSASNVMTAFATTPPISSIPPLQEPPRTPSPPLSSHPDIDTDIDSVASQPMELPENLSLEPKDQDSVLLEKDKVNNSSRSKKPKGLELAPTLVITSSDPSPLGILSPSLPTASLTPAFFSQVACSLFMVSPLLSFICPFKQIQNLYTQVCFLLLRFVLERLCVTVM
# How it was run: as §1
# [16] = biological target: T10, ETV2 (Homo sapiens, UniProt O00321 1-342); conditions: protein: recombinant; tags: N-terminal GST; dsDNA, one strand shown
# T10 sequence: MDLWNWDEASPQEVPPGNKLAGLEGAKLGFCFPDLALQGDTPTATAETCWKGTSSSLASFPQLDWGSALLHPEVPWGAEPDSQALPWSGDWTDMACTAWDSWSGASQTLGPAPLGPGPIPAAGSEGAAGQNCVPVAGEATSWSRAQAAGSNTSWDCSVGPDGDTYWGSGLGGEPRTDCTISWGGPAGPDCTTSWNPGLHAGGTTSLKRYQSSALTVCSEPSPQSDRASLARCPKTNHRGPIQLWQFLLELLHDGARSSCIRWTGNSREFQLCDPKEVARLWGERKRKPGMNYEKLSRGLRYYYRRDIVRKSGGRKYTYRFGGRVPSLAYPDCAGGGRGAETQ
# How it was run: as §1
# [17] = biological target: T11, ELF3 (Homo sapiens, UniProt P78545 1-371); conditions: protein: recombinant; tags: N-terminal GST; dsDNA, one strand shown
# T11 sequence: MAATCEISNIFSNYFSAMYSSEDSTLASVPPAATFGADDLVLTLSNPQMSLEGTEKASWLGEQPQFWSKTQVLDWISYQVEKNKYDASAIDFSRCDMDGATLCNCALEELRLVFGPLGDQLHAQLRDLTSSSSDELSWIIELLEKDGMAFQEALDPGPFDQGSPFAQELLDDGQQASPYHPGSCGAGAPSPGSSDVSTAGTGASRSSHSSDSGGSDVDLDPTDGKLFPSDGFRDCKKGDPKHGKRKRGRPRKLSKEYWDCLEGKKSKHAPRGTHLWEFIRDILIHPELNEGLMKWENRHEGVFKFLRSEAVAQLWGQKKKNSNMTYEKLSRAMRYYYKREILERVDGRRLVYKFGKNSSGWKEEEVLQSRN
# How it was run: as §1
# [18] = biological target: CRX (Homo sapiens, UniProt O43186 1-299); conditions: protein: recombinant; tags: N-terminal GST; dsDNA, one strand shown
# Sequence of CRX (O43186 whole entry): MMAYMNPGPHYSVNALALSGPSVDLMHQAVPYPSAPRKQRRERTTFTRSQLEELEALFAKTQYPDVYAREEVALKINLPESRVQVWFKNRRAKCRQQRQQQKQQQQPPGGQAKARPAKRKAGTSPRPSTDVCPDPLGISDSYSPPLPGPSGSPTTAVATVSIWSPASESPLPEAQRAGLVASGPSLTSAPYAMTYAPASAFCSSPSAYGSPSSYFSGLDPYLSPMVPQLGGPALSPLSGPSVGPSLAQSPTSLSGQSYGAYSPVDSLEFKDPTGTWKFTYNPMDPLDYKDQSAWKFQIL
# How it was run: as §1
# [19] = biological target: ETV1 (Homo sapiens, UniProt P50549 1-477); conditions: protein: recombinant; tags: N-terminal GST; dsDNA, one strand shown
# Sequence of ETV1 (P50549 whole entry): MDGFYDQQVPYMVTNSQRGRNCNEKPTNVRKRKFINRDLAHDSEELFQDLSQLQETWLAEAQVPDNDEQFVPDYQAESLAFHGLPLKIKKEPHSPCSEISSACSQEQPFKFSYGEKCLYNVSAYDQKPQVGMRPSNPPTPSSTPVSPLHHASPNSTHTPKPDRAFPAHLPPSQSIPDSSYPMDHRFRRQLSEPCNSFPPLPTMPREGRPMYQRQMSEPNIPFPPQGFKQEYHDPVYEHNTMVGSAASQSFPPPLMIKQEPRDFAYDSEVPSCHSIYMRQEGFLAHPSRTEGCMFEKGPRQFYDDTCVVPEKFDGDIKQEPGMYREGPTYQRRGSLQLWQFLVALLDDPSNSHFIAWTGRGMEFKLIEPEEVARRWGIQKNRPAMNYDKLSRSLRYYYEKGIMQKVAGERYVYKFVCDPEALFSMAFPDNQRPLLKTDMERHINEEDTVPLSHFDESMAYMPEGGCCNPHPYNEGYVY
# How it was run: as §1
sequence,measurement,setting,value
CTCCTT,binding signal,[1],"1.92 fold enrichment (6-mer frequency, TF over GST control)"
same,binding signal,[2],"1.72 fold enrichment (6-mer frequency, TF over GST control)"
same,binding signal,[3],"1.7 fold enrichment (6-mer frequency, TF over GST control)"
same,binding signal,[4],"1.82 fold enrichment (6-mer frequency, TF over GST control)"
same,binding signal,[5],"1.94 fold enrichment (6-mer frequency, TF over GST control)"
same,binding signal,[6],"1.64 fold enrichment (6-mer frequency, TF over GST control)"
same,binding signal,[7],"1.71 fold enrichment (6-mer frequency, TF over GST control)"
same,binding signal,[8],"1.82 fold enrichment (6-mer frequency, TF over GST control)"
same,binding signal,[9],"1.65 fold enrichment (6-mer frequency, TF over GST control)"
same,binding signal,[10],"1.75 fold enrichment (6-mer frequency, TF over GST control)"
same,binding signal,[11],"1.62 fold enrichment (6-mer frequency, TF over GST control)"
same,binding signal,[12],"1.61 fold enrichment (6-mer frequency, TF over GST control)"
same,binding signal,[13],"1.86 fold enrichment (6-mer frequency, TF over GST control)"
same,binding signal,[14],"1.8 fold enrichment (6-mer frequency, TF over GST control)"
same,binding signal,[15],"1.67 fold enrichment (6-mer frequency, TF over GST control)"
same,binding signal,[16],"1.7 fold enrichment (6-mer frequency, TF over GST control)"
same,binding signal,[17],"1.96 fold enrichment (6-mer frequency, TF over GST control)"
same,binding signal,[18],"1.57 fold enrichment (6-mer frequency, TF over GST control)"
same,binding signal,[19],"1.69 fold enrichment (6-mer frequency, TF over GST control)"
